High-throughput results deposited in PubChem by Broad Institute.
Most compounds without a hit are left out; they make up all but 1.7% or so of the library.
F508del corr: CFTR F508del correction in bronchial cells; CFBE cells, YFP halide quenching; stimulated with forskolin plus potentiator P3; % fluorescence drop versus neutral controls; activity (quench increase), % at 7.58 µM; 350,000 compounds, 0.36% hits; AID 720511;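 active = mean added fluorescence quench of at least 8% versus neutral control, with both replicates also reaching 8%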;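 note: cells transiently co-express mutant CFTR-F508del with the halide-sensitive YFP; corrector assay measuring rescue of mutant channel to the surface after 24 h compound exposure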
Vif inh: HIV Vif inhibition; HEK293T cells, Vif self-association by quenched fluorescence, imaging, 24 h; inhibition, % at 7.49 µM; 340,000 compounds, 0.35% hits; in the data active = inhibition above about 50%, passing the limit was not always enough
FGF22 binding: shifts melting point of recombinant human FGF22 | 340,000 compounds, 1.5% hits | recombinant FGF22 thermal shift, SYPRO orange fluorescence; percent of sucrose octasulfate shift, DMSO zero | Q9HCT0 | activity (Tm shift, normalised), % at 9.99 µM;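 active = mean Tm shift, scaled 0 neutral to 100 positive control, at about 1.3% or above, every replicate too, limit read from the data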
Target sequence (Q9HCT0 whole entry, looked up): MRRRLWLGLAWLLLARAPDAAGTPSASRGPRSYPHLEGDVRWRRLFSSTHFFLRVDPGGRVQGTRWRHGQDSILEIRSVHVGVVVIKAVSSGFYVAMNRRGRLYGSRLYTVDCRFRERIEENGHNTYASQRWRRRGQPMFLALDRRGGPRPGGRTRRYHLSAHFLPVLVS
* hit, by the source's call.

How did CCNC(=O)C[C@@H]1CC[C@H]2[C@H](COc3ccc(NC(=O)Cc4ccccc4)cc3C(=O)N2C)O1 do in these assays?
F508del corr: 1; FGF22 binding: 0

Results for Cc1cc(C)n2nc(C(=O)OCC(=O)c3c[nH]c4ccccc34)nc2n1 ?
F508del corr: 0; Vif inh: -9; FGF22 binding: 44*

Results for CNS(=O)(=O)c1ccc(NC(=O)c2cnn3c(C(F)F)cc(-c4ccccc4)nc23)cc1 ?
F508del corr: -5; Vif inh: 2; FGF22 binding: 43*

Results for Cc1nnc(SCc2ccccc2)[nH]c1=O ?
F508del corr: 1; Vif inh: -2; FGF22 binding: 0

What do the screens show for `C[C@H]1CCCCO[C@H](CN(C)C(=O)CCCN(C)C)[C@@H](C)CN([C@@H](C)CO)C(=O)c2cc(NC(=O)NC3CCCCC3)ccc2O1`?
F508del corr: -1; FGF22 binding: 0

What do the screens show for `COC(=O)c1ccc(CNC(=O)Cn2cnnn2)cc1`?
F508del corr: 2; Vif inh: 18; FGF22 binding: 0

How did C[C@H]1CN([C@@H](C)CO)C(=O)c2cc(-c3ccccc3)cnc2O[C@H]1CN(C)C(=O)Nc1ccccc1 do in these assays?
F508del corr: -2; FGF22 binding: 0

Results for C[C@H]1CCCCO[C@H](CN(C)S(=O)(=O)c2ccccc2)[C@@H](C)CN([C@@H](C)CO)C(=O)c2cc(NC(=O)Nc3ccccc3)ccc2O1 ?
F508del corr: -2

Results for CCC(C)[C@H](NC(=O)N1CCn2c1nc1ccccc12)C(=O)NCCc1ccc(OC)c(OC)c1 (stereo partly drawn) ?
F508del corr: -3; Vif inh: -7; FGF22 binding: 0

Results for O=C(COC(=O)/C=C/c1ccccc1[N+](=O)[O-])Nc1ccc(S(=O)(=O)N2CCOCC2)cc1 ?
F508del corr: -1; Vif inh: 6; FGF22 binding: 43*

What do the screens show for `COc1ccc(/C=N/Nc2ccc([N+](=O)[O-])cc2)cc1Cn1cc([N+](=O)[O-])cn1`?
Vif inh: 98*

What do the screens show for `Cc1noc(C)c1NC(=O)N(C)C[C@@H]1OCCCC[C@H](C)Oc2ccc(NC(=O)Cc3ccccc3)cc2C(=O)N([C@@H](C)CO)C[C@H]1C`?
F508del corr: 0; FGF22 binding: 0

Results for COc1ccc(N(C(=O)c2cnsn2)C(C(=O)NC2CCCCC2)c2ccncc2)cc1 (stereo not drawn) ?
F508del corr: -1; Vif inh: 10; FGF22 binding: 43*

How did Cc1cnc(CN2CCc3c([nH]c4ccccc34)C2CC(C)C)[nH]1 (stereo not drawn) do in these assays?
F508del corr: 0; Vif inh: -1; FGF22 binding: 43*

What do the screens show for `COc1ccccc1CN1C[C@@H]2C[C@@H](c3ccc(Cl)cc3)N3CCC[C@@]23C1=O`?
Vif inh: 4; FGF22 binding: 43*

What do the screens show for `Cc1nc(NC(=O)C(Cl)Cl)sc1C(=O)N(C)C`?
Vif inh: 5

How did Cc1ccc(S(=O)(=O)N(C)C[C@@H]2Oc3ccc(NS(=O)(=O)c4c(C)noc4C)cc3C(=O)N([C@H](C)CO)C[C@H]2C)cc1 do in these assays?
F508del corr: -1; FGF22 binding: 0

What do the screens show for `S=C(NCCNC(=S)Nc1ccccc1Cl)Nc1ccccc1Cl`?
F508del corr: -1; FGF22 binding: 0

How did Cc1c(Cl)cccc1NC(=O)C1CC(=O)N(C2CCCC2)C1 (stereo not drawn) do in these assays?
F508del corr: 13*; Vif inh: 13; FGF22 binding: 0

Results for Cn1c(=O)c2nc(-c3ccccc3)c(-c3ccccc3)nc2n(C)c1=O ?
F508del corr: -4; Vif inh: 1; FGF22 binding: 0

Results for Cc1cc(NC(=O)c2cc([N+](=O)[O-])ccc2Cl)no1 ?
F508del corr: -3; Vif inh: -10; FGF22 binding: 0

How did CN(C)S(=O)(=O)c1ccc(C(=O)OCc2ccc(C#N)cc2)cc1 do in these assays?
Vif inh: 8

How did CCOC(=O)N(C)C[C@@H]1OCc2ccccc2-c2ccccc2C(=O)N([C@H](C)CO)C[C@H]1C do in these assays?
F508del corr: 0; FGF22 binding: 0

How did COc1ccc([N+](=O)[O-])cc1/C=N/NC(=O)c1nonc1N do in these assays?
F508del corr: 2; Vif inh: 22; FGF22 binding: 0

What do the screens show for `O=C(C1CCOCC1)N1[C@H](CO)[C@H]2c3ccccc3NC[C@H]21`?
F508del corr: -1; FGF22 binding: 1

Results for COc1cccc(-c2nc(-c3ccccc3)[nH]c(=O)c2C#N)c1 ?
Vif inh: 23
